Results taken from ChEMBL document CHEMBL3988442, “University of Dundee, Small-Polar-MMV Screening Library” (2021).
In all, about 66,000 compounds went through this assay and about 960 (1.5%) showed an effect of 50% or more. The full list was thinned out, with strong results kept by preference.

Tested on: Trypanosoma brucei
Experiment: Trypanosoma brucei 72 hour study
Type: functional, organism-based
Parameters: scale not given: in the data most compounds retested in dose-response had high values

CN(Cc1cncnc1)[C@@H]1CN(C(=O)c2ccco2)[C@@H]2CCCO[C@H]12.O=C(O)C(F)(F)F
Percent Effect (30.3 µM, […]): -35.75%

Cc1nc(Nc2cnccn2)cc(C2CCN(c3ncccn3)C2)n1 (stereo not drawn)
Percent Effect (30.3 µM, […]): 26.81%

c1cnc(Nc2cncc(C3CCCN(c4ncccn4)C3)n2)nc1 (stereo not drawn)
Percent Effect (30.3 µM, […]): -5.193%

CC(=O)N1CCCC1c1csc(Nc2cnccn2)n1 (stereo not drawn)
Percent Effect (30 µM, 30.03 µM): -20%

CCC(=O)N1CCCC1c1csc(Nc2cnccn2)n1 (stereo not drawn)
Percent Effect (30.3 µM, […]): 65.49%

OCCN1CCC(c2csc(Nc3cnccn3)n2)CC1
Percent Effect (30.3 µM, […]): 6.088%

COCC(=O)N1CCCC1c1csc(Nc2cnccn2)n1 (stereo not drawn)
Percent Effect (30.3 µM, […]): 22.69%

c1cnc(N2CCCC(c3csc(Nc4cnccn4)n3)C2)nc1 (stereo not drawn)
Percent Effect (30.3 µM, […]): 86.19%

c1cnc(N2CCC(c3csc(Nc4cnccn4)n3)CC2)nc1
Percent Effect (30.3 µM, […]): 69.17%

NC(=O)CN1CCC(c2csc(Nc3cnccn3)n2)CC1
Percent Effect (30.3 µM, […]): 30.88%

Cc1c[nH]nc1C1CCCN1Cc1nccn1C.O=CO (stereo not drawn)
Percent Effect (30.3 µM, […]): -18.81%

CN1CCC(CN2CCC3(CCCN(Cc4ccoc4)C3)C2=O)CC1.O=C(O)C(F)(F)F.O=C(O)C(F)(F)F (stereo not drawn)
Percent Effect (30.3 µM, […]): -15.67%

Cn1cc(-c2ncc3c(c2C(=O)O)CCN(Cc2ccco2)C3)cn1.O=C(O)C(F)(F)F
Percent Effect (30.3 µM, […]): -50.82%

CN(C)C1CCC2(CCN(Cc3cccnc3)CC2)c2ccccc21.O=C(O)C(F)(F)F.O=C(O)C(F)(F)F.O=C(O)C(F)(F)F (stereo not drawn)
Percent Effect (30.3 µM, […]): -21.62%

c1cc(C2CCN(c3ncnc4c3CCNCC4)CC2)ccn1
Percent Effect (30.3 µM, […]): 2.643%

c1ccc(C2CCCN(c3ncnc4c3CCNC4)CC2)cc1 (stereo not drawn)
Percent Effect (30.3 µM, […]): 41.62%

c1ccc2c(c1)CN(c1ncnc3c1CCNC3)CCO2
Percent Effect (30.3 µM, […]): 5.814%

c1ccn2c(C3CCCN(c4ncnc5c4CCNC5)C3)nnc2c1 (stereo not drawn)
Percent Effect (30 µM, 30.03 µM): -44.47%

c1ccc(C2CCN(c3ncnc4c3CCNC4)CC2)cc1
Percent Effect (30.3 µM, […]): 50.1%

Clc1cccc(C2CCN(c3ncnc4c3CCNC4)C2)c1 (stereo not drawn)
Percent Effect (30.3 µM, […]): 68.15%

CCCC(=O)NC1CCN(c2ccccc2S(=O)(=O)CC)CC1
Percent Effect (30.3 µM, […]): -21.44%

CCNc1ncc2c(n1)CN(c1ccc(CC)cc1)C2=O
Percent Effect (30.3 µM, […]): -19.29%

COc1cccc(Cc2nc3c([nH]2)CC(C)(C)CNC3=O)c1OC
Percent Effect (30 µM, 30.03 µM): 5.431%

O=C1NCCN1C1CCN(Cc2nc(-c3ccccc3)no2)CC1
Percent Effect (30.3 µM, […]): 2.472%
Percent Effect (10 mM, 10 mM as filed; unlikely as a test dose): -47.27%

O=C(c1ccco1)N1C[C@H]2CN(Cc3cccc(F)c3)C(=O)[C@H]2C1
Percent Effect (30 µM, 30.03 µM): -14.72%

O=C(NC1CC1)N1C[C@H]2CN(Cc3cccc(F)c3)C(=O)[C@H]2C1
Percent Effect (30 µM, 30.03 µM): 59.25%

O=C(CO)N1C[C@H]2CN(Cc3cccc(F)c3)C(=O)[C@H]2C1
Percent Effect (30 µM, 30.03 µM): -7.119%

O=C(O)C(F)(F)F.O=C(O)C(F)(F)F.c1csc(CN2CCOCC3(CCN(C4CCOCC4)C3)C2)c1 (stereo not drawn)
Percent Effect (30 µM, 30.03 µM): 45.09%

O=c1[nH]c2c(c(=O)n1C1CCCCC1)CCC2NCc1ccccc1 (stereo not drawn)
Percent Effect (30 µM, 30.03 µM): -25.27%

CCn1nc(C)c2ncnc(NCCCn3ccnc3)c21
Percent Effect (30.3 µM, […]): -35.88%

COc1ccccc1Oc1ncccc1CNC(=O)C1COC(=O)N1 (stereo not drawn)
Percent Effect (30 µM, 30.03 µM): -37.43%

Cc1ccc(Oc2ncccc2CNC(=O)C2COC(=O)N2)c(F)c1F (stereo not drawn)
Percent Effect (30 µM, 30.03 µM): 17.54%

Cc1cccc(C)c1Oc1ncccc1CNC(=O)C1COC(=O)N1 (stereo not drawn)
Percent Effect (30 µM, 30.03 µM): 52.62%

O=C(O)C(F)(F)F.O=C(O)C(F)(F)F.O=C(O)C(F)(F)F.O=C(O)C(F)(F)F.c1ccc(CN2CCc3c(COCc4ccncc4)cncc3C2)nc1
Percent Effect (30.3 µM, […]): -62.04%

CCN(CC)Cc1cc(=O)n2c(n1)CN(S(=O)(=O)C1CC1)CCC2.O=C(O)C(F)(F)F
Percent Effect (30.3 µM, […]): -2.806%

COc1c(CNC2CCc3c(F)cccc32)c(C)nn1C.Cl (stereo not drawn)
Percent Effect (10 µM): -43.32%

CC(C)[C@@H]1CN(CCOc2ccc(Cl)cc2)C[C@H]1NS(C)(=O)=O
Percent Effect (30.3 µM, […]): 10.13%

CC(C)[C@@H]1CN(Cc2ccccn2)C[C@H]1NS(=O)(=O)N(C)C
Percent Effect (30 µM, 30.03 µM): -48.57%

CC(C)[C@@H]1CN(CCOc2ccccc2)C[C@H]1NS(=O)(=O)N(C)C
Percent Effect (30.3 µM, […]): 99.19%

Cc1ccc2c(c1)C(=O)NCC1(CCN(C(=O)c3ccccn3)CC1)O2
Percent Effect (30.3 µM, […]): 1.622%

CCN1C(=O)CC(c2ccccc2)C12CCN(CC1CCOCC1)CC2.O=C(O)C(F)(F)F (stereo not drawn)
Percent Effect (30.3 µM, […]): 16.26%

CNc1ncc2c(n1)CN(CCc1ccccc1)C2=O
Percent Effect (30 µM, 30.03 µM): 0.2551%

COc1ccccc1OC1CCN(Cc2cnc(N(C)C)nc2)CC1
Percent Effect (30 µM, 30.03 µM): 59.89%

COCc1ncc(CN2CCC(Oc3ccccc3OC)CC2)cn1
Percent Effect (30 µM, 30.03 µM): -7.671%

COc1ccccc1OC1CCN(Cc2ccc(N(C)C)nc2)CC1
Percent Effect (30 µM, 30.03 µM): 16.29%

C[C@@H]1C(=O)NC[C@H]2CN(Cc3ccc4c(c3)OCO4)C[C@H]21.O=C(O)C(F)(F)F
Percent Effect (30.3 µM, […]): -39.22%

Cn1cccc1CN1CCC2(CC1)CN(c1ccccc1)C(=O)CO2.O=C(O)C(F)(F)F
Percent Effect (30 µM, 30.03 µM): -21.68%

CCCn1ccc(C(=O)N2CCOC(c3nc(-c4cccs4)no3)C2)n1 (stereo not drawn)
Percent Effect (30 µM, 30.03 µM): 67.6%

CCCn1cc(C(=O)N2CCOC(c3nc(-c4cccs4)no3)C2)cn1 (stereo not drawn)
Percent Effect (30.3 µM, […]): 19.04%

CCn1ccc(C(=O)N2CCOC(c3nc(-c4cccs4)no3)C2)n1 (stereo not drawn)
Percent Effect (30.3 µM, […]): 21.37%

Cc1csc(CN2CCC3(CC2)COC(COCC2CC2)C3)n1.O=C(O)C(F)(F)F (stereo not drawn)
Percent Effect (30.3 µM, […]): -1.163%

COc1nn(C)c2c1CCCN(C(=O)c1ccc3c(c1)OCO3)C2.O=C(O)C(F)(F)F
Percent Effect (30 µM, 30.03 µM): -20.99%

CC(=O)N1CCN(c2cc(CCN)nc(C3CC3)n2)CC1.Cl
Percent Effect (30.3 µM, […]): 1.602%

COCCN1C[C@@H]2CN(Cc3ccc(F)cc3)C[C@@H]2C1=O.O=C(O)C(F)(F)F
Percent Effect (30.3 µM, […]): -7.407%

O=C(O)C(F)(F)F.O=C1[C@H]2CN(Cc3cccs3)C[C@H]2CN1c1ccsc1
Percent Effect (30 µM, 30.03 µM): 27.72%

O=C(O)C(F)(F)F.O=C1[C@H]2CN(Cc3ccco3)C[C@H]2CN1c1ccsc1
Percent Effect (30 µM, 30.03 µM): 73.83%

O=C(O)C(F)(F)F.O=C1[C@H]2CN(Cc3ccc(F)cc3)C[C@H]2CN1c1ccsc1
Percent Effect (30 µM, 30.03 µM): 14.65%
